Consider 15 molecules from PMC12864922, “TDP-43 directly inhibits mRNA accumulation in neurites through modulation of mRNA stability”.

In all, about 9,900 sequences were measured (“r (bound/input frequency ratio)”: median about 0.7, highest 2% from about 6.5 on). This is one part of a sample in which the highest values are shown more often than they occur.

B1: ENSMUSG00000004113.212|Cacna1b (ssRNA)
RNA: GGGAGUUCUACAGUCCGACGAUCGCUUCGAUAUCCGCAUGCUAGCUCAGAGCAGCACGGGGGCUUGUGUCUUAGGGACAUUGACAGUGUCCAUCAGCAUGUCAGAGAAGCAGCUGUAGUGCCCGUGUUUCUCCCUGAGUCAUGGGUUCUGAAGAAGCCAGAGCGGCACAAUGCGUGCUUGCAUGAGGCACUUUCAGCCUUUUUAAAUCUGACUCUCAGGGAUGGGAUGCCUGCCAAGUAGGGUGUAAUCUCUGUUGUGUUUUUAAAACAACAACAACAAAAUAAAACAAAAAAAAAAAACCUACUCUUGCGGUCGCACUAGUGUGGAAUUCUCGGGUGUCAAGG
B2: ENSMUSG00000061578.1091|Ksr2|55:59 (ssRNA)
RNA: GGGAGUUCUACAGUCCGACGAUCGCUUCGAUAUCCGCAUGCUACAACCAUGAAAAUAGAGGUUUGUAAUGUACAGAAGGCUGGGGGAGCUUUCAGGGCACACGCCAGUUAUGUACAGAUGUGAAGCUGAGGUCUGAAGGAAAUGGAGGAAGUAGGAAGAUCAGACUGGUUGAAUUAGAAGUCUGUCACUCUAGGUGCUAAGUGACCUUGGACCCAGUCAGUUCUUGGAUUUCUGUUGUAGCCCAGGCUAGCCUCGAACCCUUGAUCCUCCUGUUCCUGGUAGAGAAACAGCCACUAAAUGGUGCUCUUGCGGUCGCACUAGUGUGGAAUUCUCGGGUGUCAAGG
B3: ENSMUSG00000004113.162|Cacna1b (ssRNA)
RNA: GGGAGUUCUACAGUCCGACGAUCGCUUCGAUAUCCGCAUGCUAGGUUUUCAGUCACAACACUUUCACUGUUUGUCAUUUCUAUGUAGUUGAUCUAGAAAAAGCAGAAAUCAAAACAGGAAAGGAAAUGUUUGUGUAACUUUAAAAAAAAAGUCAACAUGUAGGAAGGUCUCCAUUUUGCAUUGUUUCUGUGUCUUGUAUGCAAUGUUCCUGUAUGUUUCUACCCUGCCUGGGAUGUCCCCAAUGACCCUGGCUCCUCUGCUCAACCAAGUGCCUGAUCUCUGGCUCUGAGCAUCGUGGAUGAGCUCUUGCGGUCGCACUAGUGUGGAAUUCUCGGGUGUCAAGG
B4: ENSMUSG00000029636.179|Wasf3 (ssRNA)
RNA: GGGAGUUCUACAGUCCGACGAUCGCUUCGAUAUCCGCAUGCUACCCCUCCUGAAGCACAGCUCUCUUCUCUCCUGUUGUCGGCACAUUUUCAAUUUUAAAAAGUACCUCACAAGAUAAACUUGAUUCAGCCAGUUGCCCGGGCAGAGACCUGACUUCCCCUCUCCUGCCCUGAUCCUUUUUACCAAAUGGCGAUUCCAUAGUCCUGGCUGAGGCAGGGGCUCAAAGUCCAGUGUCUGCUUUGCAAUUCUGGAAGGACAGCUGCUUAUUUAAAUAAGUCUGUGAUAUCCGCAGGCUUGGGUUACCUCUUGCGGUCGCACUAGUGUGGAAUUCUCGGGUGUCAAGG
B5: ENSMUSG00000061578.745|Ksr2 (ssRNA)
RNA: GGGAGUUCUACAGUCCGACGAUCGCUUCGAUAUCCGCAUGCUACAUCUCUGGCUCUUUGUUUCCACUCUGGCCCAAGUUUGAGUCUCCAUAUGGGCCCUUCCUGUCCUCAUGCCCUGCCUGUCUUCAUUCCACCCAUCCACCCUCCUAAGGAUUGGUCUUGUUCCGAGAGUGAUCCUGGUAACGCCAAGCCUCCCUCUGCCCCUGUGUUGGCUUCUGUGACGGACUACCACACACCAAGAGGUUUUUCACAGUGAAGAUGUAUGCUCUCACCAUCCUACAGAUGCAAAGACCAAACACAAAGUCUCUUGCGGUCGCACUAGUGUGGAAUUCUCGGGUGUCAAGG
B6: ENSMUSG00000042529.290|Kcnj12 (ssRNA)
RNA: GGGAGUUCUACAGUCCGACGAUCGCUUCGAUAUCCGCAUGCUAGGCACCUGUCAUUCUUUCUGAGUAGGUGGGCCUGUAUCCAGAGCAGGGUCUAGGGGCUCCUGCUCCCGGCUCAUCUCAGUGGCCUGAAGCAUUCAAAACUCUAGCCAGCCCCAUCCUCCUCCCUGCCAGAAUGGUCCAGUCCCUGGGCCCUGCUGGAGAGCAGCUCAAACUGCCUUUCAUCUCUGCCAAAGGCAGGCAGAUGCUGUAUUUUCAAAUUCUCCUGCCCUCUUUUCCCCUUUUUCCCUGUAUUUAUUUAUUGCCUCUUGCGGUCGCACUAGUGUGGAAUUCUCGGGUGUCAAGG
B7: ENSMUSG00000042529.419|Kcnj12 (ssRNA)
RNA: GGGAGUUCUACAGUCCGACGAUCGCUUCGAUAUCCGCAUGCUAGUGUGUGUGUGUGUGUGAACAUGUGUGAGGGUGUGGAGGUCCCAGGGUGUGUGUAUGUGAAUGUCAGUGGCUUGGGUGCUGUGUGGAGAGAGAGAGAGAGAGAGAGAGAGAGAGAGAGAGAGAGAGAGAGAGAGAGCUGCACAGGAUGAAGCAGCUGCCCUGAGCCCAUCUGGUGCUGUGCACCUGGUCCUUGUCCAGCCGAGGGCCUGGGGGCAGAAGAACACACCAUAGGGAGGCCCUUGUAUGGGUGUCUGCCCUAUCUCUUGCGGUCGCACUAGUGUGGAAUUCUCGGGUGUCAAGG
B8: ENSMUSG00000042529.420|Kcnj12 (ssRNA)
RNA: GGGAGUUCUACAGUCCGACGAUCGCUUCGAUAUCCGCAUGCUAGUGUGUGUGUGAACAUGUGUGAGGGUGUGGAGGUCCCAGGGUGUGUGUAUGUGAAUGUCAGUGGCUUGGGUGCUGUGUGGAGAGAGAGAGAGAGAGAGAGAGAGAGAGAGAGAGAGAGAGAGAGAGAGAGCUGCACAGGAUGAAGCAGCUGCCCUGAGCCCAUCUGGUGCUGUGCACCUGGUCCUUGUCCAGCCGAGGGCCUGGGGGCAGAAGAACACACCAUAGGGAGGCCCUUGUAUGGGUGUCUGCCCUAUGUGAGGCUCUUGCGGUCGCACUAGUGUGGAAUUCUCGGGUGUCAAGG
B9: ENSMUSG00000042529.423|Kcnj12 (ssRNA)
RNA: GGGAGUUCUACAGUCCGACGAUCGCUUCGAUAUCCGCAUGCUAGUGAGGGUGUGGAGGUCCCAGGGUGUGUGUAUGUGAAUGUCAGUGGCUUGGGUGCUGUGUGGAGAGAGAGAGAGAGAGAGAGAGAGAGAGAGAGAGAGAGAGAGAGAGAGAGCUGCACAGGAUGAAGCAGCUGCCCUGAGCCCAUCUGGUGCUGUGCACCUGGUCCUUGUCCAGCCGAGGGCCUGGGGGCAGAAGAACACACCAUAGGGAGGCCCUUGUAUGGGUGUCUGCCCUAUGUGAGGUCAUAGAAUGUUAAAUCUCUCUUGCGGUCGCACUAGUGUGGAAUUCUCGGGUGUCAAGG
B10: ENSMUSG00000042529.418|Kcnj12 (ssRNA)
RNA: GGGAGUUCUACAGUCCGACGAUCGCUUCGAUAUCCGCAUGCUAGUGUGUGUGUGUGUGUGUGUGUGAACAUGUGUGAGGGUGUGGAGGUCCCAGGGUGUGUGUAUGUGAAUGUCAGUGGCUUGGGUGCUGUGUGGAGAGAGAGAGAGAGAGAGAGAGAGAGAGAGAGAGAGAGAGAGAGAGAGAGCUGCACAGGAUGAAGCAGCUGCCCUGAGCCCAUCUGGUGCUGUGCACCUGGUCCUUGUCCAGCCGAGGGCCUGGGGGCAGAAGAACACACCAUAGGGAGGCCCUUGUAUGGGUGUCUGCUCUUGCGGUCGCACUAGUGUGGAAUUCUCGGGUGUCAAGG
B11: ENSMUSG00000042529.416|Kcnj12 (ssRNA)
RNA: GGGAGUUCUACAGUCCGACGAUCGCUUCGAUAUCCGCAUGCUAGUGUGUGUGUGUGUGUGUGUGUGUGUGUGUGUGUGAACAUGUGUGAGGGUGUGGAGGUCCCAGGGUGUGUGUAUGUGAAUGUCAGUGGCUUGGGUGCUGUGUGGAGAGAGAGAGAGAGAGAGAGAGAGAGAGAGAGAGAGAGAGAGAGAGAGAGCUGCACAGGAUGAAGCAGCUGCCCUGAGCCCAUCUGGUGCUGUGCACCUGGUCCUUGUCCAGCCGAGGGCCUGGGGGCAGAAGAACACACCAUAGGGAGGCCCUUGCUCUUGCGGUCGCACUAGUGUGGAAUUCUCGGGUGUCAAGG
B12: ENSMUSG00000042529.422|Kcnj12 (ssRNA)
RNA: GGGAGUUCUACAGUCCGACGAUCGCUUCGAUAUCCGCAUGCUAACAUGUGUGAGGGUGUGGAGGUCCCAGGGUGUGUGUAUGUGAAUGUCAGUGGCUUGGGUGCUGUGUGGAGAGAGAGAGAGAGAGAGAGAGAGAGAGAGAGAGAGAGAGAGAGAGAGAGCUGCACAGGAUGAAGCAGCUGCCCUGAGCCCAUCUGGUGCUGUGCACCUGGUCCUUGUCCAGCCGAGGGCCUGGGGGCAGAAGAACACACCAUAGGGAGGCCCUUGUAUGGGUGUCUGCCCUAUGUGAGGUCAUAGAAUGUUCUCUUGCGGUCGCACUAGUGUGGAAUUCUCGGGUGUCAAGG
B13: ENSMUSG00000042529.421|Kcnj12 (ssRNA)
RNA: GGGAGUUCUACAGUCCGACGAUCGCUUCGAUAUCCGCAUGCUAGUGUGAACAUGUGUGAGGGUGUGGAGGUCCCAGGGUGUGUGUAUGUGAAUGUCAGUGGCUUGGGUGCUGUGUGGAGAGAGAGAGAGAGAGAGAGAGAGAGAGAGAGAGAGAGAGAGAGAGAGAGCUGCACAGGAUGAAGCAGCUGCCCUGAGCCCAUCUGGUGCUGUGCACCUGGUCCUUGUCCAGCCGAGGGCCUGGGGGCAGAAGAACACACCAUAGGGAGGCCCUUGUAUGGGUGUCUGCCCUAUGUGAGGUCAUAGCUCUUGCGGUCGCACUAGUGUGGAAUUCUCGGGUGUCAAGG
B14: ENSMUSG00000042529.424|Kcnj12 (ssRNA)
RNA: GGGAGUUCUACAGUCCGACGAUCGCUUCGAUAUCCGCAUGCUAGUGUGGAGGUCCCAGGGUGUGUGUAUGUGAAUGUCAGUGGCUUGGGUGCUGUGUGGAGAGAGAGAGAGAGAGAGAGAGAGAGAGAGAGAGAGAGAGAGAGAGAGAGCUGCACAGGAUGAAGCAGCUGCCCUGAGCCCAUCUGGUGCUGUGCACCUGGUCCUUGUCCAGCCGAGGGCCUGGGGGCAGAAGAACACACCAUAGGGAGGCCCUUGUAUGGGUGUCUGCCCUAUGUGAGGUCAUAGAAUGUUAAAUCUAUUUUACUCUUGCGGUCGCACUAGUGUGGAAUUCUCGGGUGUCAAGG
B15: ENSMUSG00000042529.417|Kcnj12 (ssRNA)
RNA: GGGAGUUCUACAGUCCGACGAUCGCUUCGAUAUCCGCAUGCUAGUGUGUGUGUGUGUGUGUGUGUGUGUGUGAACAUGUGUGAGGGUGUGGAGGUCCCAGGGUGUGUGUAUGUGAAUGUCAGUGGCUUGGGUGCUGUGUGGAGAGAGAGAGAGAGAGAGAGAGAGAGAGAGAGAGAGAGAGAGAGAGAGAGCUGCACAGGAUGAAGCAGCUGCCCUGAGCCCAUCUGGUGCUGUGCACCUGGUCCUUGUCCAGCCGAGGGCCUGGGGGCAGAAGAACACACCAUAGGGAGGCCCUUGUAUGGGCUCUUGCGGUCGCACUAGUGUGGAAUUCUCGGGUGUCAAGG

TDP-43, sequence (Q13148 whole entry): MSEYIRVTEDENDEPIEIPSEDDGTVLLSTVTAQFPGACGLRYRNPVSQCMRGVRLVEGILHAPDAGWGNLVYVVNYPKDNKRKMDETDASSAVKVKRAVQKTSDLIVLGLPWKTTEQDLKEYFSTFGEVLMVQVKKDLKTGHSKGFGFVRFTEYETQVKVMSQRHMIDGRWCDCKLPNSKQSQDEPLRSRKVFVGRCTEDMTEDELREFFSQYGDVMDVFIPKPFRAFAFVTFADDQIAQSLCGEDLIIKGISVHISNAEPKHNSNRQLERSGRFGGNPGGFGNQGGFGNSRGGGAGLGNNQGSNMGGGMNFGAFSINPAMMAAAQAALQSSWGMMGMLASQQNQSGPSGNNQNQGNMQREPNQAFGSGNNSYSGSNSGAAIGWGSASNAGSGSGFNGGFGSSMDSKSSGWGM

For this assay, the target named is TDP-43 (Homo sapiens, UniProt Q13148 1-414). As to the kind of experiment: RNA Bind-n-Seq with designed 260-mer pool; 25 mM Tris-HCl, 150 mM KCl, 3 mM MgCl2, BSA (printed 500 mg/mL), 20 units/mL SUPERase IN; pH not stated; 500 nM RNA pool, 1 h, 4 C; TDP-43 5, 50, 500 nM; high values mean tight binding. To be noted: protein: recombinant; tags: SBP (GST cleaved off with PreScission; pGEX-GST-SBP). A digest of the protocol:
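The incubation lasted 1 h at 4 °C and used 500 nM of an in vitro-transcribed 260-nt 3′ UTR oligo pool with recombinant SBP-tagged TDP-43 at 5, 50 or 500 nM immobilized on streptavidin beads. It took place in 25 mM Tris-HCl, 150 mM KCl, 3 mM MgCl2, BSA and SUPERase IN. Bound RNA was washed, eluted with biotin, converted to cDNA, PCR-amplified and sequenced to give R, each oligo's normalized abundance in the bound sample divided by that in input. Two independent protein batches provided the duplicates.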
Take B1: the binding signal is 0.697 R (bound/input frequency ratio).

For B2, the binding signal was 0.848 R (bound/input frequency ratio).

As to B3, the binding signal is 1.13 R (bound/input frequency ratio).

Turning to B4, the binding signal was 0.495 R (bound/input frequency ratio).

Regarding B5, the binding signal is 1.1 R (bound/input frequency ratio).

As to B6, the binding signal was 1.04 R (bound/input frequency ratio).

As for B7, the binding signal is 6.65 R (bound/input frequency ratio).

With B8, the binding signal is 6.59 R (bound/input frequency ratio).

In the case of B9, the binding signal was 7.6 R (bound/input frequency ratio).

Turning to B10, the binding signal was 6.38 R (bound/input frequency ratio).

On to B11, for which the binding signal was 6.11 R (bound/input frequency ratio).

Turning to B12, the binding signal is 6.32 R (bound/input frequency ratio).

Regarding B13, the binding signal was 6.04 R (bound/input frequency ratio).

For the molecule B14, the binding signal is 5.67 R (bound/input frequency ratio).

Take B15: the binding signal is 5.22 R (bound/input frequency ratio).
